Only some compounds are listed: those with a hit (about 19% of all), similar ones and a draw of the others.
DT40 TDP1 CPT: DT40-hTDP1 cell growth loss with CPT; chicken DT40 Tdp1-/-;hTDP1 cells + 20 nM CPT, ATP luminescence, 48 h; Potency, µM (series often up to 46.2 µM), without a hit: at the top dose activity change, negative = growth inhibition, actives largely listed as inhibitors; actives 12% (n = 420,000); AID 686979; note: potency is the fitted concentration of half-maximal effect; % is set by controls: 0 for no effect and ±100 for the full control effect; nearly all actives have a fitted effect of over 55% in size
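Chicken DT40 Tdp1-/- cells complemented with human TDP1, 400 cells/well, exposed to compounds plus 20 nM camptothecin for at least 48 h at 37 C; viability read as ATP content by CellTiter-Glo luminescence.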
IL-1B inflam inh: blocks inflammasome-driven IL-1 beta release; actives 4.7% (n = 360,000); activity change, % at 57.5 µM; THP-1 LPS/ATP IL-1B secretion, AlphaLISA, 16 h; active compounds read low; in the data active = activity change below about -50%; inconclusive = mostly about -30% to -49%; note: % is set by controls: 0 for no effect and ±100 for the full control effect
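Secreted IL-1B measured by AlphaLISA bead assay after 16 h compound exposure of THP-1 cells; compounds (final up to 57.5 uM) added 1 h before LPS (250 ng/mL) and ATP (1.25 mM) stimulation; lower signal means less secretion.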
SW480 rereplic: induces DNA re-replication in SW480 colon adenocarcinoma cells; AID 624297; Potency, µM (top dose mostly 46.1 µM), inactives show at the highest dose re-replication activation, most hits filed as activators; actives 1.8% (n = 340,000); SW480 DNA re-replication, Hoechst DNA content imaging, 48 h; note: potency is the fitted concentration of half-maximal effect; % of control where 0% means no effect; nearly all actives have a fitted effect of over 55% in size
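Compounds, transferred as 23 nL by pin tool, were incubated with cells for 48 hr; DNA content per nucleus was then quantified by Hoechst staining and fluorescence plate imaging.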
BCR signal inh: inhibitors of chronic active B-cell receptor signaling; ABC-DLBCL IkBa-CBG/CBR reporter, luminescence ratio, 4 h; Potency, µM (highest dose often 46.1 µM), for the others: at the top dose activity change, negative = inhibition, hits mostly inhibitors; actives 0.05% (n = 340,000); active = well fitted inhibition curve with a large enough effect in the signal ratio, with a control signal flat, not every such curve was filed as active; inconclusive = small, poorly fitted or top-dose-only effect, or effect the other way, or a change in a side signal; the % refers to the signal ratio;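 note: potency is the fitted concentration of half-maximal effect; plate controls were basal doxycycline-induced cells for no effect and cells given 10 µM MG132 for full effect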
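TMD8 ABC-DLBCL cells carrying doxycycline-inducible green luciferase fused to IkappaBalpha plus unfused red luciferase were exposed to compounds (up to 46 uM) for 4 hrs at 37C. Activity came from the overlap-corrected green/red luminescence ratio.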
DT40 TDP1 no CPT: qHTS for Inhibitors of human tyrosyl-DNA phosphodiesterase 1 (TDP1): qHTS in cells in absence of CPT. Potency, µM (highest dose often 46.2 µM), for inactives: at the top dose activity change, negative = growth inhibition, actives largely listed as inhibitors. DT40 Tdp1-/- hTDP1 cells, no CPT, ATP luminescence, 48 h. actives 15% (n = 420,000). AID 686978, 2013; note: potency is the fitted concentration of half-maximal effect; % is set by controls: 0 for no effect and ±100 for the full control effect; nearly all actives have a fitted effect of over 55% in size
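Growth of hTDP1-complemented DT40 Tdp1-knockout cells is measured by ATP luminescence after at least 48 hr compound exposure at 37 °C, with DMSO substituting for the 20 nM CPT used in the parallel screen.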
MCF10A rereplic: inducers of DNA re-replication in MCF 10A breast cells | MCF 10A DNA re-replication, Hoechst nuclear intensity, 48 h | actives 2.9% (n = 350,000) | Potency, µM (series often up to 46.1 µM), for inactives: top-dose activity, positive = re-replication, most hits filed as activators; note: potency is the fitted concentration of half-maximal effect; % of control where 0% means no effect; nearly all actives have a fitted effect of over 50% in size
* = called active by the depositor; ? = inconclusive; nt = no result given. Unless noted, calls come from the whole dose curve; as a rule, active = well fitted curve in the direction sought with a large enough effect; inconclusive = small, poorly fitted or top-dose-only effect, or another doubt; inactive = no such curve, though single readings can be large; an effect the other way counts as inactive or inconclusive.

SMILES	DT40 TDP1 CPT	IL-1B inflam inh	SW480 rereplic	BCR signal inh	DT40 TDP1 no CPT	MCF10A rereplic
O=C(COC(=O)COc1ccc(Br)cc1)NC1CCS(=O)(=O)C1 (configuration not stated)	2.4%	10.0	nt	nt	1.0%	nt
Cc1ccc2c(c1)CCCN2CC(=O)N(C)c1c(N)n(Cc2ccccc2)c(=O)[nH]c1=O	-5.2%	22.9	-4.4%	-1.8%	-3.6%	0.0%
CCCCN(C)c1c(C)nc2ccc(C(=O)Nc3cc(-c4ccccc4)ccc3OC)cn12	13µM*	?	nt	nt	16.4µM*	nt
CN(C)c1ccc(/C=C/C(=O)c2cccnc2)cc1	5.9%	?	2.6%	10.1%	-28.6%	8.2%
O=C(COC(=O)c1ccccc1O)Nc1ccc(N2CCOCC2)cc1	-9.5%	?	?	?	3.4%	-1.9%
CCN(CC)c1ccc(NC(=O)c2cccc(C)c2OC)c(C)c1	12.6µM*	-22.2	?	-1.5%	11.2µM*	0.5%
Brc1ccc2nc(-c3ccccc3)c(Cc3ccsc3)n2c1	25.9µM*	89.5	nt	nt	23.1µM*	nt
COCCNC(=O)C(=O)Nc1ccc2c(c1)N(S(=O)(=O)c1cccs1)CCC2	1.84µM*	22.5	2.59µM*	?	1.46µM*	?
COCCn1c(-c2ccc3ccccc3c2)nc2c1c(=O)[nH]c(=O)n2CC(C)C	?	-2.2	16.6%	-10.2%	23.1µM*	?
O=C(NCc1ccc(C(F)(F)F)cc1)c1cccc2c(-c3cccnc3)coc12	?	0.0	nt	nt	-29.7%	nt
CN(C(=O)COC(=O)c1cc(=O)[nH]c2ccccc12)c1ccccc1	-14.6%	4.0	-3.4%	?	?	-0.6%
OC(COc1ccc2cc(Br)ccc2c1)CN1CCOCC1 (configuration not stated)	18.4µM*	-26.4	-3.6%	10.8%	?	?
O=C(Nc1ccccn1)c1cccc(S(=O)(=O)N2CCCC2)c1	10.8%	11.7	-1.0%	6.1%	0.0%	0.2%
O=C1/C(=C/c2ccc(N3CCCC3)cc2)NC(=S)N1C1CC1	16.4µM*	-77.1*	-2.9%	6.8%	16.4µM*	-5.3%
CN(C(=O)CC1C(=O)NCCN1Cc1ccccc1C(F)(F)F)C1CCOCC1 (configuration not stated)	?	2.5	2.5%	2.9%	20.6µM*	1.6%
COCCNC(=O)C1Cc2c(-c3cccc(NC(C)=O)c3)ccnc2O1 (configuration not stated)	?	29.3	nt	nt	?	nt
C/C(=C\c1ccccc1)C(=O)c1c(C)cc(C)[nH]c1=O	-11.3%	-16.1	-0.1%	?	-4.7%	-3.1%
COc1ccc(-c2nc3ccc(Br)cn3c2Cc2cccc(Cl)c2)cc1OC	?	?	nt	nt	20.6µM*	nt
COCCCNc1ccn2nc(-c3ccc(OCc4ccccc4)cc3)cc2n1	16.4µM*	20.0	nt	nt	?	nt
CC(C)NC(=O)N[C@H]1CC[C@H](CC(=O)NCc2ccc(Oc3ccccc3)cc2)O[C@@H]1CO	?	25.7	nt	nt	?	nt
Cc1ccc2nc(-c3ccco3)c(CC(C)(C)C)n2c1	10.3µM*	11.7	nt	nt	9.2µM*	nt
COc1cc(C(C)=O)ccc1OCC(=O)OCCCOC(=O)COc1ccc(C(C)=O)cc1OC	5.8%	4.6	-0.7%	0.4%	1.1%	2.5%
COc1cccc2cc(-c3nc4sc5c(c4c(=O)[nH]3)CCC(C(C)(C)C)C5)c(=O)oc12 (configuration not stated)	-3.3%	nt	nt	nt	14.2%	nt
CC(C)(C)c1cc2ncnc(N3CCCCC3)c2s1	13µM*	-4.9	3.5%	2.2%	29.1µM*	8.9%

High-throughput results as filed in PubChem BioAssay.
